The supplement of paper PMC12494721
Counter-ions that a name gives are not always drawn.

Assays:
Conditions in all cases: incubation time: 27 h, anaerobic, 37 °C;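 for the amine columns active = adjusted P below 0.05 in both replicates with a change the same way and a mean fold change under 0.8 or over 1.25; inactive = the rest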
[1] = tested on: Clostridium sporogenes DSM 1664; test: growth (OD595) fold change vs plate DMSO controls (fold change (ratio)); higher = more growth
In short: (§1)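 The reported measure is growth: the fold change against the median of DMSO controls on the plate. Absorbance at 595 nm from anaerobic 96-well mGAM cultures grown for 27 h at 37 °C was blank-subtracted, corrected for background with 20 µM compound solutions in water, and converted to OD with a calibration factor of 5. Fold changes above 1.5 appear as NA, and values are the mean of 2 biological replicates.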

Escherichia coli IAI1 [2] = test: as above
In short: as §1

[3] = tested on: Klebsiella aerogenes DSM 30053; test: as above
In short: as §1

[4] = tested on: Ruminococcus gnavus DSM 108212; test: as above
In short: as §1

[5] = tested on: Klebsiella aerogenes DSM 30053; test: fold change of Histamine concentration vs plate DMSO controls (fold change (ratio)); higher = more amine produced, active = hit call of the paper (significant change in both replicates, either direction)
In short: (§2)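 Extracts of whole anaerobic mGAM cultures were analysed for amines by LC–triple-quadrupole MS with dynamic MRM and external calibration curves, with drift corrected within batch. Four gut strains were grown at 37 °C for 27 h in 80 µL wells with compounds at 20 µM final, sweeteners at 50 µM final. Each value expresses fold change over plate DMSO controls. The average of 2 biological replicates is shown.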

[6] = tested on: Clostridium sporogenes DSM 1664; test: fold change of Tryptamine concentration vs plate DMSO controls (fold change (ratio)); higher = more amine produced, active = hit call of the paper (significant change in both replicates, either direction)
In short: as §2

[7] = tested on: Ruminococcus gnavus DSM 108212; test: as above
In short: as §2

Escherichia coli IAI1 [8] = test: fold change of Putrescine concentration vs plate DMSO controls (fold change (ratio)); higher = more amine produced, active = hit call of the paper (significant change in both replicates, either direction)
In short: as §2

[9] = tested on: Klebsiella aerogenes DSM 30053; test: as above
In short: as §2

Escherichia coli IAI1 [10] = test: fold change of Cadaverine concentration vs plate DMSO controls (fold change (ratio)); higher = more amine produced, active = hit call of the paper (significant change in both replicates, either direction)
In short: as §2

[11] = tested on: Klebsiella aerogenes DSM 30053; test: as above
In short: as §2

[12] = tested on: Ruminococcus gnavus DSM 108212; test: fold change of 2-Phenylethylamine concentration vs plate DMSO controls (fold change (ratio)); higher = more amine produced, active = hit call of the paper (significant change in both replicates, either direction)
In short: as §2

| Structure (SMILES) | growth [1] | growth (Escherichia coli IAI1 [2]) | growth [3] | growth [4] | fold change of Histamine concentration [5] | fold change of Tryptamine concentration [6] | fold change of Tryptamine concentration [7] | fold change of Putrescine concentration (Escherichia coli IAI1 [8]) | fold change of Putrescine concentration [9] | fold change of Cadaverine concentration (Escherichia coli IAI1 [10]) | fold change of Cadaverine concentration [11] | fold change of 2-Phenylethylamine concentration [12] |
| --- | --- | --- | --- | --- | --- | --- | --- | --- | --- | --- | --- | --- |
| CC(C(=O)O)c1cccc(C(=O)c2ccccc2)c1 (stereo not given) [Ketoprofen] (20 µM) | 0.99 | 1.04 | 0.993 | 0.957 | 1.03 (inactive) | 0.984 (inactive) | 1.06 (inactive) | 1.1 (inactive) | 1.01 (inactive) | 1.02 (inactive) | 0.995 (inactive) | 1.12 (inactive) |
| CC1(C)[C@H](C(=O)O)N2C(=O)C[C@H]2S1(=O)=O [Sulbactam] (20 µM) | 0.592 | 1.19 | 0.976 | 1.21 | 1.05 (inactive) | 1.07 (inactive) | 1.07 (inactive) | 1.14 (inactive) | 0.983 (inactive) | 0.985 (inactive) | 1.01 (inactive) | 1.08 (inactive) |
| O=C(NCCN1CCOCC1)c1ccc(Cl)cc1 [Moclobemide] (20 µM) | 1.03 | 0.993 | 0.971 | 1.21 | 1.06 (inactive) | 1.04 (inactive) | 1.03 (inactive) | 1 (inactive) | 1.01 (inactive) | 1.01 (inactive) | 0.987 (inactive) | 1.03 (inactive) |
| NC[C@H]1O[C@H](O[C@H]2[C@H](O)[C@@H](O[C@H]3O[C@H](CO)[C@@H](O)[C@H](N)[C@H]3O)[C@H](N)C[C@@H]2N)[C@H](N)[C@@H](O)[C@@H]1O [Kanamycin B] (20 µM) | 1.05 | 0.89 | 0.765 | 0.976 | 0.723 (active) | 0.998 (inactive) | 0.923 (inactive) | 0.882 (inactive) | 1 (inactive) | 1.08 (inactive) | 0.978 (inactive) | 0.945 (inactive) |
| COC(=O)Nc1nc2ccc(SC(C)C)cc2[nH]1 [Methiazole] (20 µM) | 0.921 | 1 | 1.24 | 1.08 | 0.952 (inactive) | 1.04 (inactive) | 0.938 (inactive) | 0.996 (inactive) | 1.01 (inactive) | 1.04 (inactive) | 1.02 (inactive) | 0.929 (inactive) |
| C=CCOc1ccccc1OCC(O)CNC(C)C (stereo not given) [Oxprenolol hydrochloride] (20 µM) | 0.929 | 0.97 | 0.986 | 0.945 | 1.02 (inactive) | 1.08 (inactive) | 1.05 (inactive) | 1.01 (inactive) | 1 (inactive) | 1.02 (inactive) | 0.988 (inactive) | 1.04 (inactive) |
| NNCCc1ccccc1 [Phenelzine sulfate] (20 µM) | 0.965 | 0.99 | 1.02 | 1.01 | 1.05 (inactive) | 0.921 (inactive) | 0.995 (inactive) | 1.12 (inactive) | 0.977 (inactive) | 1.04 (inactive) | 1.03 (inactive) | 0.911 (inactive) |
| O=C(O)/C=C/c1ccc(Cn2ccnc2)cc1 [Ozagrel hydrochloride] (20 µM) | 0.923 | 0.982 | 0.994 | 0.975 | 1.02 (inactive) | 1.01 (inactive) | 1.04 (inactive) | 1.01 (inactive) | 0.993 (inactive) | 1.01 (inactive) | 0.986 (inactive) | 0.999 (inactive) |
| CC=CC1=C(C(=O)O)N2C(=O)[C@@H](NC(=O)[C@H](N)c3ccc(O)cc3)[C@H]2SC1 [Cefprozil] (20 µM) | 0.404 | 1.01 | 0.983 | 0.5 | 1.06 (inactive) | 0.324 (active) | 0.637 (inactive) | 0.914 (inactive) | 1.02 (inactive) | 0.955 (inactive) | 1.02 (inactive) | 0.843 (inactive) |
| CCOC(=O)[C@H](CCc1ccccc1)N[C@H]1CCc2ccccc2N(CC(=O)O)C1=O [Benazepril hydrochloride] (20 µM) | 1.03 | 1 | 1 | 1.02 | 1 (inactive) | 1.06 (inactive) | 1.02 (inactive) | 0.997 (inactive) | 0.981 (inactive) | 0.989 (inactive) | 1.02 (inactive) | 1.01 (inactive) |
| Nc1nc2c(ncn2COC(CO)CO)c(=O)[nH]1 [Ganciclovir] (20 µM) | 0.925 | 0.989 | 0.946 | 1.07 | 1.04 (inactive) | 1.06 (inactive) | 0.974 (inactive) | 1.02 (inactive) | 1.02 (inactive) | 1.03 (inactive) | 0.999 (inactive) | 0.954 (inactive) |
| O=C(O)c1cc(=O)c2ccccc2o1 [Chromocarb] (20 µM) | 0.945 | 0.984 | 0.99 | 0.957 | 1.02 (inactive) | 1.01 (inactive) | 0.989 (inactive) | 1.01 (inactive) | 0.998 (inactive) | 0.983 (inactive) | 0.979 (inactive) | 0.974 (inactive) |
| CC(=O)OCC1=C(C(=O)O)N2C(=O)[C@@H](NC(=O)Cc3cccs3)[C@H]2SC1 [Cephalothin sodium salt] (20 µM) | 0 | 1.29 | 1.11 | 0.125 | 1.1 (inactive) | 0.0346 (active) | 0.0635 (active) | 1.17 (inactive) | 1.02 (inactive) | 1.62 (inactive) | 1.01 (inactive) | 0.0703 (active) |
| Cc1onc(-c2ccccc2)c1C(=O)N[C@@H]1C(=O)N2[C@@H]1SC(C)(C)[C@@H]2C(=O)O [Oxacillin sodium] (20 µM) | 0 | 0.994 | 1.01 | 0 | 0.996 (inactive) | 0.0257 (active) | 0.0465 (active) | 0.949 (inactive) | 0.992 (inactive) | 1.01 (inactive) | 0.984 (inactive) | 0.0469 (active) |
| O=C(O)Cc1ccccc1Nc1c(Cl)cccc1Cl [Diclofenac sodium] (20 µM) | 0.954 | 0.984 | 0.986 | 1.03 | 1.06 (inactive) | 0.699 (active) | 0.988 (inactive) | 1.02 (inactive) | 1 (inactive) | 1.01 (inactive) | 1 (inactive) | 0.989 (inactive) |
| O=C(CCCCC(=O)Nc1c(I)cc(I)c(C(=O)O)c1I)Nc1c(I)cc(I)c(C(=O)O)c1I [Iodipamide] (20 µM) | 0.854 | 1.01 | 0.982 | 0.98 | 1.04 (inactive) | 1.02 (inactive) | 0.925 (inactive) | 1.13 (inactive) | 1.02 (inactive) | 1.01 (inactive) | 0.989 (inactive) | 0.892 (inactive) |
| CCOC(=O)[C@H](CCc1ccccc1)N[C@H]1CS[C@H](c2cccs2)CN(CC(=O)O)C1=O [Temocapril hydrochloride] (20 µM) | 1.1 | 1.05 | 1.08 | 1.05 | 0.959 (inactive) | 0.989 (inactive) | 0.991 (inactive) | 0.997 (inactive) | 1.03 (inactive) | 1.04 (inactive) | 1.01 (inactive) | 1.01 (inactive) |
| COc1cc2c(cc1OC)C(=O)C(CC1CCN(Cc3ccccc3)CC1)C2 (stereo not given) [Donepezil hydrochloride] (20 µM) | 1.2 | 1.23 | 1.02 | 0.917 | 1.53 (inactive) | 0.947 (inactive) | 1.03 (inactive) | 1.24 (inactive) | 2.04 (inactive) | 0.981 (inactive) | 1.21 (inactive) | 1.08 (inactive) |
| CC(=O)O[C@H]1C[C@@]2(C)[C@@H](C[C@@H](O)[C@H]3[C@@]4(C)CC[C@@H](O)[C@@H](C)[C@@H]4CC[C@@]32C)/C1=C(\CCC=C(C)C)C(=O)O [Fusidic acid sodium salt] (20 µM) | 0.00767 | 1.02 | 1.09 | 0.122 | 0.846 (inactive) | 0.0208 (active) | 0.102 (active) | 0.913 (inactive) | 0.963 (inactive) | 1 (inactive) | 1.02 (inactive) | 0.106 (active) |
| C[C@H](N[C@@H](CCc1ccccc1)C(=O)O)C(=O)N1CCC[C@H]1C(=O)O [Enalaprilat dihydrate] (20 µM) | 0.89 | 0.971 | 0.996 | 1.16 | 1.04 (inactive) | 0.967 (inactive) | 1.04 (inactive) | 1 (inactive) | 1.01 (inactive) | 1.08 (inactive) | 0.991 (inactive) | 1.04 (inactive) |
| Cc1cc2nc3ccc(=[N+](C)C)cc-3sc2cc1N [Tolonium chloride] (20 µM) | 0.823 | 0.559 | 0.55 | 0.0958 | 0.959 (inactive) | 1 (inactive) | 0.972 (inactive) | 0.979 (inactive) | 1 (inactive) | 1.05 (inactive) | 0.984 (inactive) | 0.959 (inactive) |
| CCN(CC)CCNC(=O)c1cc(S(C)(=O)=O)ccc1OC [Tiapride hydrochloride] (20 µM) | 0.729 | 0.484 | 0.715 | 0.09 | 0.997 (inactive) | 0.999 (inactive) | 1 (inactive) | 1.01 (inactive) | 0.992 (inactive) | 1.03 (inactive) | 1 (inactive) | 0.956 (inactive) |
| CCn1cc(C(=O)O)c(=O)c2cc(F)c(N3CCNCC3)nc21 [Enoxacin] (20 µM) | 0.0582 | 0.0418 | 0.246 | 1.01 | 0.228 (active) | 0.0679 (active) | 0.892 (inactive) | 0.878 (inactive) | 1.19 (inactive) | 0.269 (active) | 0.961 (inactive) | 0.905 (inactive) |
| N=C(NCCCCCCNC(=N)NC(=N)Nc1ccc(Cl)cc1)NC(=N)Nc1ccc(Cl)cc1 [Chlorhexidine] (20 µM) | 0.00305 | 0.885 | 0.782 | 0.0252 | 0.936 (inactive) | 0.032 (active) | 0.0867 (active) | 0.641 (inactive) | 0.783 (inactive) | 1.98 (active) | 1 (inactive) | 0.0518 (active) |
| CN(c1nccc(=O)[nH]1)C1CCN(c2nc3ccccc3n2Cc2ccc(F)cc2)CC1 [Mizolastine] (20 µM) | 1.22 | 1.02 | 1.04 | 1.24 | 1.03 (inactive) | 0.967 (inactive) | 0.973 (inactive) | 0.986 (inactive) | 0.991 (inactive) | 0.977 (inactive) | 0.982 (inactive) | 0.967 (inactive) |
